Bioassay records (PubChem)
VACV Venus inh = inhibitors of vaccinia virus (Venus reporter) | AID 720580 | hit rate 0.46% among 330,000 | Potency, µM (highest dose often 36.5 µM), actives largely listed as inhibitors | Vaccinia virus Venus reporter expression, fluorescence; calls by dose curve; tested in A549 cells; note: nearly all actives have a fitted effect of over 30% in size
HCV inh = blocks hepatitis C virus; hit rate 3.4% among 340,000; Potency, µM (doses to about 41.8 µM), hits mostly inhibitors; Huh7.5.1 HCVcc-Cre infection, luciferase reporter, 44 h; AID 651820
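Reporter virus HCVcc-Cre (~0.5 moi) infects cells exposed to compound; seeding density 1,000 cells/well with 4 h settling beforehand. Luminescence, 15 sec read, taken 44 h post-infection following a 15 min RT substrate incubation.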
FMDV inh = blocks foot and mouth disease virus. FMDV antiviral cell-based qHTS. Potency, µM (top dose mostly 57.9 µM), hits mostly inhibitors. hit rate 1.2% among 410,000; calls by dose curve; tested in HEK293T cells; note: read-out not given here; nearly all actives have a fitted effect of over 45% in size
Vaccinia mCherry = inhibitors of vaccinia virus infection (mCherry reporter signal); AID 720579; hit rate 0.63% among 310,000; Vaccinia virus mCherry reporter infection, fluorescence; Potency, µM (top dose mostly 36.5 µM), hits mostly inhibitors; calls by dose curve; tested in A549 cells; note: nearly all actives have a fitted effect of over 35% in size
HCMV antiviral = human cytomegalovirus inhibition. hit rate 4.5% among 410,000. HFF cells, HCMV-luciferase reporter, 72 h; hits give low values. activity change, negative = inhibition, % at 57.5 µM. AID 1259415; in the data active = activity change below about -60%; inconclusive = no clear call, values can overlap the other calls; inactive = above about -39%
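Human foreskin fibroblasts infected with luciferase-reporter HCMV at MOI 1 PFU/cell, compounds at two doses. Luciferase measured 72 h post infection; normalized to buffer-only basal and Salinomycin (10uM) controls.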
FBPA Giardia inh = inhibitors of Giardia lamblia fructose-1,6-bisphosphate aldolase; A8B2U2; hit rate 0.71% among 290,000; Potency, µM (doses to about 59.6 µM), actives largely listed as inhibitors; purified Giardia FBPA; note: nearly all actives have a fitted effect of over 55% in size
Target sequence (A8B2U2 whole entry, looked up): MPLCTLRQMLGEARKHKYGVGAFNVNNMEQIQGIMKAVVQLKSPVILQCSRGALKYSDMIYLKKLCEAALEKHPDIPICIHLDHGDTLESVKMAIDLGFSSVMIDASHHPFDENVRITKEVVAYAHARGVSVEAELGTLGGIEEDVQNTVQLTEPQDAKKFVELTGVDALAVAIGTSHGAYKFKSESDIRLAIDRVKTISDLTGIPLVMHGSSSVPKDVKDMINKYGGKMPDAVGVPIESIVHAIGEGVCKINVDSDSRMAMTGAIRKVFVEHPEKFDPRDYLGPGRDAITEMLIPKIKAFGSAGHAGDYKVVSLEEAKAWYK
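Giardia FBPA (40 nM reagent) was preincubated 10 min at RT with compound (up to 57.5 uM final), then substrate plus GAPDH/TPI/NAD/arsenate coupling system with diaphorase/resazurin was added; resorufin fluorescence (525/598 nm) was read after 20 min.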
Of the large screens only hits and unclear results are named; the others gave an inactive call; ! = a repeat was not active. Hits are enriched below; roughly 7.5% of the tested compounds scored in any of these assays. Unless noted, calls come from the whole dose curve; as a rule, active = well fitted curve in the direction sought with a large enough effect; inconclusive = small, poorly fitted or top-dose-only effect, or another doubt; inactive = no such curve, though single readings can be large; an effect the other way counts as inactive or inconclusive.

Cc1cc(C)c(S(=O)(=O)Nc2cccc(S(=O)(=O)NC3=NCCC3)c2)c(C)c1	none
CC(=O)c1ccc(OCCCC(=O)Nc2cc(S(=O)(=O)N(C)C)ccc2C)cc1	none
O=C(CCn1c(=O)[nH]c2ccccc2c1=O)N1CCN(c2cccc(C(F)(F)F)c2)CC1	FMDV inh inconclusive (no result: VACV Venus inh, Vaccinia mCherry)
O=C(CCc1nc2ccccc2c(=O)[nH]1)OCCOc1ccc(Cl)cc1	none
Cn1c(CNc2ccc(Cl)cc2)nc2ccccc21	HCV inh 20µM (no result: Vaccinia mCherry)
Cn1nc(C(=O)Nc2nc(-c3ccc(F)cc3)cs2)ccc1=O	HCV inh inconclusive, FMDV inh inconclusive, HCMV antiviral inconclusive (no result: VACV Venus inh, Vaccinia mCherry)
COc1ccc(CCN2CCCC(CN(C)Cc3cc(OC)ccc3OC)C2)cc1 (stereo not given)	HCV inh 10µM (no result: VACV Venus inh, Vaccinia mCherry)
CCCC(=O)Nc1nc2ccc(S(=O)(=O)N3CCCCC3)cc2s1	HCV inh inconclusive, Vaccinia mCherry inconclusive
Cc1ccc(C)c2c1CCC(=Cc1ccccc1[N+](=O)[O-])C2=O	none (no result: HCV inh, FBPA Giardia inh)
CCn1cc(C(=O)N2CCN(c3cccc(Cl)c3)CC2)c(=O)c2cc(S(=O)(=O)N3CCCCC3)ccc21	none (no result: HCV inh, FBPA Giardia inh)
O=C(c1ccccc1Cl)N(C(=O)c1ccccc1Cl)c1nccc(-c2cccs2)n1	HCV inh inconclusive, FMDV inh inconclusive, FBPA Giardia inh 7.94µM (no result: VACV Venus inh, Vaccinia mCherry)
C/C(=N/NS(=O)(=O)c1ccc(C)c(C)c1)c1c[nH]c2ccccc12	none (no result: VACV Venus inh, Vaccinia mCherry)
CN1CCN(C(=O)c2cc3ccccc3oc2=O)CC1	none
CCC(=O)NC(c1ccc(C)cc1)c1ccc2cccnc2c1O (stereo not given)	VACV Venus inh inconclusive, HCV inh inconclusive, Vaccinia mCherry inconclusive, HCMV antiviral -98
O=C(CCCCn1c(=O)[nH]c2ccccc2c1=O)N1CCN(c2cccc(C(F)(F)F)c2)CC1	VACV Venus inh inconclusive, HCV inh 11µM, Vaccinia mCherry inconclusive
O=[N+]([O-])c1cccnc1N1CCN(c2ccccc2F)CC1	HCMV antiviral -60.7
O=C(c1ccc(-c2ccc([N+](=O)[O-])cc2)o1)N1CCN(S(=O)(=O)c2cccs2)CC1	FMDV inh inconclusive, HCMV antiviral -61 (no result: FBPA Giardia inh)
O=C(CNC(=O)c1ccco1)N=Nc1c(O)n(CCc2ccccc2)c2ccccc12	HCV inh inconclusive, HCMV antiviral -84 (no result: VACV Venus inh, Vaccinia mCherry)
CC(=O)c1ccc(-c2cccc([C@H]3[C@@H]4C=CC[C@@H](C)[C@@H]4C(=O)N3Cc3ccccc3)c2)cc1	HCV inh 11µM
OC1C=C2CCN3Cc4cc5c(cc4C(C1O)C23)OCO5 (stereo not given)	VACV Venus inh 7.1µM, Vaccinia mCherry inconclusive (no result: HCV inh, HCMV antiviral)
CCOC(=O)c1c(NC(=O)C(C)N2CCN(C(=O)c3ccco3)CC2)sc2c1CCCC2 (stereo not given)	VACV Venus inh inconclusive, HCV inh 10µM, FMDV inh inconclusive, Vaccinia mCherry inconclusive
C[C@@H]1CN([C@H](C)CO)C(=O)c2cc(/C=C/c3ccccc3)cnc2O[C@H]1CN(C)C(=O)NC1CCCCC1	none (no result: HCV inh, FBPA Giardia inh)
CCOC(=O)CSCC(=O)N1N=C(c2cccs2)CC1c1ccc(F)cc1 (stereo not given)	HCMV antiviral inconclusive
COc1ccc(CNC(=O)c2cc3c(=O)n4ccccc4nc3n(Cc3cccnc3)c2=N)cc1	HCV inh inconclusive (no result: VACV Venus inh, Vaccinia mCherry)
COC(=O)c1cc2sccc2n1Cc1nc(-c2cccc(Cl)c2)oc1C	FMDV inh inconclusive, HCMV antiviral -64.7!
Cc1cc(NC(=O)c2ccc3[nH]c(C)c(C)c3c2)ccn1	HCV inh 2.51µM, Vaccinia mCherry inconclusive
CC(C)(C)c1ccc(C(=O)NCC(c2cccnc2)N2CCc3ccccc3C2)cc1 (stereo not given)	FMDV inh inconclusive, HCMV antiviral inconclusive (no result: HCV inh, FBPA Giardia inh)
CCn1ccc(C(=O)Nc2sc3c(c2C(=O)OC)CCC3)n1	HCV inh inconclusive, HCMV antiviral inconclusive (no result: VACV Venus inh, Vaccinia mCherry, FBPA Giardia inh)
c1ccc(Cn2nnc3c(N4CCN(Cc5ccc6c(c5)OCO6)CC4)ncnc32)cc1	HCV inh 7.08µM, FMDV inh inconclusive (no result: VACV Venus inh, Vaccinia mCherry)
COc1cc(OC)c2c(-c3cccc(-c4ccc(OC(F)(F)F)cc4)c3)cc(=O)oc2c1	none
CSc1nc(-c2ccccc2)cc(C)c1C#N	HCV inh 10µM
CCCCNc1c(-c2ccc(SC(C)CC)cc2)nc2cnccn12 (stereo not given)	VACV Venus inh 22µM, HCV inh inconclusive, FMDV inh inconclusive, Vaccinia mCherry 32µM (no result: HCMV antiviral, FBPA Giardia inh)
O=C(N=Nc1c(O)[nH]c2ccc(Br)cc12)c1ccco1	none (no result: HCV inh, FBPA Giardia inh)
COc1ccc(OC)c(-c2cc(Cl)c3c(c2)CC(CNC(=O)[C@@H]2CCCN2C(C)=O)O3)c1 (stereo not given in full)	none (no result: HCV inh, HCMV antiviral, FBPA Giardia inh)
CCC1(C)Cc2c(C#N)c(N)n(-c3ccccc3)c(=S)c2CO1 (stereo not given)	none
Cc1ccc(-c2nnc(Nc3cccc(Br)c3)c3ccccc23)cc1S(=O)(=O)N1CCCCC1	none (no result: HCV inh, FBPA Giardia inh)
COc1cc(C(=O)Nc2nnc(CC(=O)NCc3ccccc3)s2)cc(OC)c1OC	none (no result: VACV Venus inh, Vaccinia mCherry)
